Results on four targets are retold here after the supplement of paper PMC6411743.

Compound in this assay: Nc1ncnc2c1ncn2[C@@H]1O[C@H](COP(=O)(O)OP(=O)(O)OP(=O)(O)O)[C@@H](O)[C@H]1O [adenosine triphosphate]
The assay is described as follows: NP40-soluble protein abundance relative to vehicle (solubility fold change) (ratio); higher = more soluble protein in presence of ATP. A digest of the protocol:
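Each value is a fold change relative to the detergent-processed vehicle, calculated per replicate from vsn-normalised intensities. Jurkat crude lysate received eight concentrations (0.1 to 10 mM) for 10 min at room temperature and 3 min at 37 °C, then was solubilised in 0.8% NP40 with benzonase (60 min, 4 °C). The ultracentrifuged supernatant was TMT-labelled and run by LC-MS/MS in three independent experiments.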

± gives the standard deviation of the averaged measurements. Targets with the largest changes are over-represented here; the source holds about 6,500 in all.

Chain of UniProt Q9NZJ4 (Q9NZJ4 whole entry): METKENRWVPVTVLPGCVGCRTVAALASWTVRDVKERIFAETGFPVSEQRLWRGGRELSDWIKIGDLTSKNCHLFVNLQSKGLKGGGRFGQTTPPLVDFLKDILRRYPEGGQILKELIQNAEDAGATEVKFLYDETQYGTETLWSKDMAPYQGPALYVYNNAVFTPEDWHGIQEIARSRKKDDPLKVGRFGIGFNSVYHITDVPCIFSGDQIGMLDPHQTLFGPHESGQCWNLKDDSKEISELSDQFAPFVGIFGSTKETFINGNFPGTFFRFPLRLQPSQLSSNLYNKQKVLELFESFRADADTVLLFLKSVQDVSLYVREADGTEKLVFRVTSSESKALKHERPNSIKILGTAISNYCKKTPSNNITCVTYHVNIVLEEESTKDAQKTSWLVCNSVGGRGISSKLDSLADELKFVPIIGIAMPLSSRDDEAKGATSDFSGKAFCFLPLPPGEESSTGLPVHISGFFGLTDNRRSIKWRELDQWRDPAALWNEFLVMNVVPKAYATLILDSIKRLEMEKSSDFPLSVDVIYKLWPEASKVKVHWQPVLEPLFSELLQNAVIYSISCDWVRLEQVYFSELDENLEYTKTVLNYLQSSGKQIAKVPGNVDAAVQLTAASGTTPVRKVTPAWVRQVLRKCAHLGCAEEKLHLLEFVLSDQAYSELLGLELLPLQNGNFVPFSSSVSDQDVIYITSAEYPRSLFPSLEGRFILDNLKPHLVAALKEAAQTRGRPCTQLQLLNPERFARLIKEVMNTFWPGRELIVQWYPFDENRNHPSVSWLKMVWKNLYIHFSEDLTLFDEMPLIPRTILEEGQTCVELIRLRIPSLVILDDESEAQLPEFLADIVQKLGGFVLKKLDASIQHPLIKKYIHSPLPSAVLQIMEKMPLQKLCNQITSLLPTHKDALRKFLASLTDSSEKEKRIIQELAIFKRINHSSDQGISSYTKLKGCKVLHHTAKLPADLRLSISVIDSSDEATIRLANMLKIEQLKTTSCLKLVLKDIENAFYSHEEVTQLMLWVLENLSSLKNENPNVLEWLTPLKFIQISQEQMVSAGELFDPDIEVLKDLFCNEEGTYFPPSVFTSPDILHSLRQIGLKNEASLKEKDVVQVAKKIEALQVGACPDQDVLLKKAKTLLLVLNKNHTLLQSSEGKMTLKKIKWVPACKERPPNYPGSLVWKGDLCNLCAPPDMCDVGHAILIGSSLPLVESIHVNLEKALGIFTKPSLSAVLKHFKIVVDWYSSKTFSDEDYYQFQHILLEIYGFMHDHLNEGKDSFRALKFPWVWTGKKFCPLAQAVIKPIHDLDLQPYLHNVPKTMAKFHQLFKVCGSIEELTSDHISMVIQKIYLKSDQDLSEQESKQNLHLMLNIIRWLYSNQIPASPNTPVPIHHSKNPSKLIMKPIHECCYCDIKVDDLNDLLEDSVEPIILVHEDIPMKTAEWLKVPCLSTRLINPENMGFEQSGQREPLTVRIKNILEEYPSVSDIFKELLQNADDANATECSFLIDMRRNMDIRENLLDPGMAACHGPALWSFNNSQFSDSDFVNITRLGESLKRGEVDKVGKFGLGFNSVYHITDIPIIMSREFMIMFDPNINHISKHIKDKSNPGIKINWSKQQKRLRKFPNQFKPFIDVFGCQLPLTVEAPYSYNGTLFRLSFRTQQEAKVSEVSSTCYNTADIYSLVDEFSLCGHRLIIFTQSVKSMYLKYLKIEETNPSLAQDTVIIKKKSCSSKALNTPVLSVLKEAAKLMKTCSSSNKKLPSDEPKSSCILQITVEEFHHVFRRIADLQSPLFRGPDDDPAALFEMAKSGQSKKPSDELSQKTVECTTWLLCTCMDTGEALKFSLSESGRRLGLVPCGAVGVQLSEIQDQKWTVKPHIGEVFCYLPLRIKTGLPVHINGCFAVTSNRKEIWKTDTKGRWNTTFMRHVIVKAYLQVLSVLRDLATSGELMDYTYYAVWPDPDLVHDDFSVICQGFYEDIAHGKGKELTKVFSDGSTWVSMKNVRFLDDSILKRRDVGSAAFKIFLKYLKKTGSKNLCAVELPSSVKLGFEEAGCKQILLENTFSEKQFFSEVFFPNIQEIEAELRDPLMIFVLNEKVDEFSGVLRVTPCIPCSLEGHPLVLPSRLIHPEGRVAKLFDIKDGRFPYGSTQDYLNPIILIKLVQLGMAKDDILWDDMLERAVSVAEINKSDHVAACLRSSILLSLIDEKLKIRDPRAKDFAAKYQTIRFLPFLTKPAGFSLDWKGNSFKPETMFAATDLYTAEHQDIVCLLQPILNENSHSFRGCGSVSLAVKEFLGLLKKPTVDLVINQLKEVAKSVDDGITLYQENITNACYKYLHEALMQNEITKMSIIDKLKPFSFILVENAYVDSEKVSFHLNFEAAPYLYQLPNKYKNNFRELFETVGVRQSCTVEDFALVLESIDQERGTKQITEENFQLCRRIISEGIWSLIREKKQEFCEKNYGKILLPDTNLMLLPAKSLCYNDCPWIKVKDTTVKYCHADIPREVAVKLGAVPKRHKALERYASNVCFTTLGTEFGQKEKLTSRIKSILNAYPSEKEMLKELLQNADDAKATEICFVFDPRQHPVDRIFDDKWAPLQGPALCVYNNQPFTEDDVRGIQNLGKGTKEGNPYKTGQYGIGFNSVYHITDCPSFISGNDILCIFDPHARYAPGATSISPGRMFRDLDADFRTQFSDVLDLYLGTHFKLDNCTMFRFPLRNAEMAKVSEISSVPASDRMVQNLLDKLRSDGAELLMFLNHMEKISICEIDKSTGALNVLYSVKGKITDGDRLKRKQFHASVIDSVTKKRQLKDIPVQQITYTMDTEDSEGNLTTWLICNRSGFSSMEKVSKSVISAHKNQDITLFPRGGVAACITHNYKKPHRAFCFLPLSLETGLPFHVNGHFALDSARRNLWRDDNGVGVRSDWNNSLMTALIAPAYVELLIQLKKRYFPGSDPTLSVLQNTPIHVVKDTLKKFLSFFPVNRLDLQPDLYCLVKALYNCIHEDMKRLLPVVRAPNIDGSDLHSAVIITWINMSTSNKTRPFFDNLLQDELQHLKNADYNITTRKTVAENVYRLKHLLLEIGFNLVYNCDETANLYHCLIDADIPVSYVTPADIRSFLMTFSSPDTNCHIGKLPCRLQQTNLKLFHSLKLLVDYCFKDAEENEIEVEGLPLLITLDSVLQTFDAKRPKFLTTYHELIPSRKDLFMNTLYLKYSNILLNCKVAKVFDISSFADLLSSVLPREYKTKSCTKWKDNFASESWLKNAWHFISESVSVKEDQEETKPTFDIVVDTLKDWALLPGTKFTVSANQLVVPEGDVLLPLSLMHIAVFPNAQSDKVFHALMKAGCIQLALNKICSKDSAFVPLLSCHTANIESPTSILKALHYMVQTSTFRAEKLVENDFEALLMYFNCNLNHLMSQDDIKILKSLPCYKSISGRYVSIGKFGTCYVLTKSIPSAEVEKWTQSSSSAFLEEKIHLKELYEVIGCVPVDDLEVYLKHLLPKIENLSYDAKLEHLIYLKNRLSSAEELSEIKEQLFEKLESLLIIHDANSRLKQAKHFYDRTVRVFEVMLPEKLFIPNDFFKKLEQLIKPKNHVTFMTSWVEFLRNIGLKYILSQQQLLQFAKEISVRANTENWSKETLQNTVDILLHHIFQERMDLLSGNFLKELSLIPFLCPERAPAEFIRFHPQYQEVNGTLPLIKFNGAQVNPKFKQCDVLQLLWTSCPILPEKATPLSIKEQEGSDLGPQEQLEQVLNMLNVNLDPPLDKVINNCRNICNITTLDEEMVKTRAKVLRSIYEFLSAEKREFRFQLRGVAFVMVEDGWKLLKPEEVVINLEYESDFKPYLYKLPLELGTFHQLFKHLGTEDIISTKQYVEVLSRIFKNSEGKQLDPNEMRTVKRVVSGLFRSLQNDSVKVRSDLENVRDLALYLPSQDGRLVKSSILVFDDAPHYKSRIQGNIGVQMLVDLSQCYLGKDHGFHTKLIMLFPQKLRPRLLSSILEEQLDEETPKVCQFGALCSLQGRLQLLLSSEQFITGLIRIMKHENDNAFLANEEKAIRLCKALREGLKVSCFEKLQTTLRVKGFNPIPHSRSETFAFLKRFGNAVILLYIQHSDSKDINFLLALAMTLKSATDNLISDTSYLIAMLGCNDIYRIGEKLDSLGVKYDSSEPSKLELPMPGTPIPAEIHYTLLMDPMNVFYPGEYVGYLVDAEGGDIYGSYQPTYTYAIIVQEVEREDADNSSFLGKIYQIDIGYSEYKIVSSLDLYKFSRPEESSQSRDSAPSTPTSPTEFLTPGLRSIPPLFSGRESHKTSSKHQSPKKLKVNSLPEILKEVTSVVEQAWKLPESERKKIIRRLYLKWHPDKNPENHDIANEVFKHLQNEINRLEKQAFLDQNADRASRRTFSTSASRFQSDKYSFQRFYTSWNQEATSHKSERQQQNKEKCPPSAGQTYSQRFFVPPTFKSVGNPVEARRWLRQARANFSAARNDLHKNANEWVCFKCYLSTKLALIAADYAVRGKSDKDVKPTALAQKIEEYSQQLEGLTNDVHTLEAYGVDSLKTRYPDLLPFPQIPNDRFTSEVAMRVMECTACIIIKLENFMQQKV
Chain of UniProt Q9BXI6 (Q9BXI6 whole entry): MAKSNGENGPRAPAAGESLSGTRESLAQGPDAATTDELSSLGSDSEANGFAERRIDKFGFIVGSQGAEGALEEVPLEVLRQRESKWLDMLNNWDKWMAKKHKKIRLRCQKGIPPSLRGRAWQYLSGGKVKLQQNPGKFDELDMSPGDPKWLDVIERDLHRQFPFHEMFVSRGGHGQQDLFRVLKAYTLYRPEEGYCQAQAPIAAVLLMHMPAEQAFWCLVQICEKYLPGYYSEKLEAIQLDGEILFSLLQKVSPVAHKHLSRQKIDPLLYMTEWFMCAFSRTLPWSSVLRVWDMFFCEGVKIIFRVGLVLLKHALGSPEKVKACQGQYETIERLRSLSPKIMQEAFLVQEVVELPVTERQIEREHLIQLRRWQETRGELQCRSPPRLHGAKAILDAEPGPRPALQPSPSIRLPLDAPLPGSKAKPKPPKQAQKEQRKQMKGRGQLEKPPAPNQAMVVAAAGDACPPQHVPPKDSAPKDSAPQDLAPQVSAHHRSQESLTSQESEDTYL

On to UniProt Q96N16|Q96N16-2, for which the NP40-soluble protein abundance turned out to be 1.17 ± 0.24 (concentration: 1mM); 1.27 ± 0.16 (concentration: 2mM); 1.28 ± 0.24 (concentration: 4mM); 1.37 ± 0.19 (concentration: 6mM); 1.27 ± 0.23 (concentration: 8mM); 1.36 ± 0.17 (concentration: 10mM).
Take UniProt Q9BXI6|Q9BXI6-2: the NP40-soluble protein abundance came to 0.935 ± 0.035 (concentration: 1mM); 0.917 ± 0.032 (concentration: 2mM); 0.927 ± 0.031 (concentration: 4mM); 0.941 ± 0.038 (concentration: 6mM); 0.895 ± 0.025 (concentration: 8mM); 0.925 ± 0.045 (concentration: 10mM).
As to SACS (UniProt Q9NZJ4), the NP40-soluble protein abundance reads like this: (concentration: 1mM) 1.09 ± 0.08; (concentration: 2mM) 1.04 ± 0.072; (concentration: 4mM) 1.08 ± 0.056; (concentration: 6mM) 0.991 ± 0.075; (concentration: 8mM) 1.102 ± 0.01; (concentration: 10mM) 1.05 ± 0.042.
For UniProt Q9BTT6, the NP40-soluble protein abundance came to 0.931 ± 0.073 (concentration: 1mM); 0.916 ± 0.081 (concentration: 2mM); 0.945 ± 0.049 (concentration: 4mM); 0.967 ± 0.092 (concentration: 6mM); 0.961 ± 0.092 (concentration: 8mM); 0.922 ± 0.045 (concentration: 10mM).
